A selection: hits, their analogues and other compounds. The true share with any hit is near 1.6%.
KCNQ2 inh: KCNQ2 (rat) channel inhibition. O88943. CHO-K1 KCNQ2, FluxOR thallium flux, 20 min; active compounds read low. B-score at 10 µM. 310,000 compounds, 1.1% hits;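 active = fluorescence ratio B-score at most minus 3 library SDs, with starting brightness B-score within 2 library SDs, cut at about -5.5 in these data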
KCNQ2 pot: enhances the rat KCNQ2 potassium channel. O88943. CHO-K1 KCNQ2, FluxOR thallium flux fluorescence; active compounds read high. B-score at 10 µM. 310,000 compounds, 0.54% hits. AID 2239;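 active = fluorescence ratio B-score at least 3 SD of library B-scores, with initial fluorescence B-score within 3 of them, cut at about 5.3 in these data; same plate scores as AID 2156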;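 note: B-score of peak minus minimum over baseline fluorescence ratio after K+ and Tl+ stimulus; positive B-score means potentiation of KCNQ2 with more thallium influx and brighter signal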
Kir21 conf inh: confirmation of mouse Kir2.1 potassium channel inhibitors | shares compounds with KCNQ2 pot | Kir2.1-expressing cells, FluxOR thallium flux fluorescence; active compounds read low | Tl flux remaining, % of negative control (active compounds read low), % at 10 µM | AID 2032 | 2,300 compounds, 41% hits;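 active = Primary-screen hit whose thallium flux fell at least 3 control SD below untreated wells in both duplicates, with normal baseline fluorescence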;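 note: 0% = blank wells without stimulus and 100% = stimulated no-compound controls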
Target sequence (P35561 whole entry, looked up): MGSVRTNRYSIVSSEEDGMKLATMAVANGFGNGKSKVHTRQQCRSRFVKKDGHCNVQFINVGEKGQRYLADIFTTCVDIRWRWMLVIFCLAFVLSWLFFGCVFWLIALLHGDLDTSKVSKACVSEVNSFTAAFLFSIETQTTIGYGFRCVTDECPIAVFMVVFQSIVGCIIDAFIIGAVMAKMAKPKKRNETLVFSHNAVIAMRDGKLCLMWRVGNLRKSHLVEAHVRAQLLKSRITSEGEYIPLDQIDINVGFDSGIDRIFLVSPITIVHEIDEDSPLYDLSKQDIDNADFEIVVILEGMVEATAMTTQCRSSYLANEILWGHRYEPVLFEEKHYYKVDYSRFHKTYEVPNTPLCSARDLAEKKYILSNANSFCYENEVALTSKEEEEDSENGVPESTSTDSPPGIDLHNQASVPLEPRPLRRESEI
HEK293 ctr: counter-screen for Kir2.1 inhibitors: effect in parental HEK293 cells; AID 2105; FluxOR signal as % of negative control (100 = no effect), % at 10 µM; shares compounds with KCNQ2 pot; FluxOR thallium flux fluorescence; 0% = unstimulated blank wells; 2,300 compounds, 19% hits;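 active = dye signal at least 3 control SD above or below untreated wells in both duplicates, raw fluorescence within 3, either direction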;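 note: percent is based on the flux ratio of peak minus minimum fluorescence over baseline F0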
CHO-K1 Tl ctr: counter-screen for KCNQ2 potentiators: effect in parental CHO-K1 cells | shares compounds with KCNQ2 pot | FluxOR thallium flux fluorescence; zero = vehicle mean+3SD, 100% = vehicle-minus-blank window | activity increase over 3SD of controls, % at 10 µM | 1,200 compounds, 43% hits;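 active = signal rise of at least 3 SD above the untreated control mean, in both duplicate wells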;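 note: counter screen of KCNQ2 potentiator hits so any rise reflects channel-independent effects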
KCNQ1 pot spec: human KCNQ1 counter-target activity of KCNQ2 potentiators; 1,200 compounds, 28% hits; AID 2283; shares compounds with KCNQ2 pot; activation over 3SD threshold, % at 10 µM; CHO KCNQ1 stable, FluxOR thallium flux fluorescence; beyond 3SD, as % of vehicle-control signal;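 active = fluorescence ratio rise of at least 3 SD of vehicle wells above their mean, in both replicate wells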;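 note: 0% = vehicle mean plus 3 SD and 100% = vehicle minus unstimulated blank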
KCNQ2 pot conf: rat KCNQ2 channel potentiator confirmation. shares compounds with KCNQ2 pot. CHO-KCNQ2 cells, FluxOR thallium flux fluorescence. potentiation, less the hit threshold, % at 10 µM. 1,200 compounds, 68% hits. AID 2287;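 active = fluorescence ratio rising 3 SD or more over the vehicle control mean in both replicates, plus primary screen hit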;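 note: peak minus minimum thallium fluorescence divided by baseline after K/Tl stimulus; 0% = vehicle mean plus 3 SD and 100% = vehicle minus unstimulated blank difference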
Kir21 spec: selectivity of KCNQ2 potentiators: effect on mouse Kir2.1; shares compounds with KCNQ2 pot; activity over 3SD threshold, % at 10 µM; AID 2345; 1,200 compounds, 2% hits; HEK293 Kir2.1, FluxOR thallium flux fluorescence;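 active = fluorescence ratio rise of at least 3 SD above the vehicle-control mean, seen in both replicates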;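 note: 0% = vehicle mean plus 3 SD and 100% = vehicle minus no-stimulus blank window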
KCNQ2 W236L MoA: potentiates the retigabine-insensitive rat KCNQ2 W236L mutant channel; 940 compounds, 10% hits; shares compounds with KCNQ2 pot; CHO KCNQ2-W236L, automated patch clamp current; current increase over 3SD of negative controls (%), active compounds read high, % at 25 µM;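 active = current increase at least 3 SD of the untreated controls above them in both duplicate recordings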
* = called active by the depositor; i = inactive; / = no result given.

SMILES	KCNQ2 inh	KCNQ2 pot	Kir21 conf inh	HEK293 ctr	others
CCCCC(Nc1ncnc2ccccc12)C(=O)O (stereo not given)	i	7.7*	i	i	CHO-K1 Tl ctr=-4;KCNQ1 pot spec=-11;KCNQ2 pot conf=-24;Kir21 spec=-43
c1ccc(COc2ccc(OCCCNC3CCCC3)cc2)cc1	i	/	30%*	i
CC(O)CNCCCOc1cccc(Oc2ccccc2)c1 (stereo not given)	i	2.4	14%*	i
Cc1cccc(NC(=O)CCC(=O)N/N=C/c2ccco2)c1	i	/	/	/
COc1ccc(Cl)cc1-c1nc(SCC(N)=O)n[nH]1	i	0.87	/	/
CC(COc1ccccc1Cc1ccccc1)N1CCCCC1 (stereo not given)	i	0.23	i	i
CS(=O)(=O)c1ccc2nc(NC(=O)c3ccco3)sc2c1	i	0.64	/	/
O=C(O)COc1ccc(/C=C/c2nc(-c3ccccc3O)n[nH]2)cc1	i	0.1	/	/
CCCS(=O)(=O)N1CCCC(c2nc(-c3cccc(OC)c3)no2)C1 (stereo not given)	i	/	/	/
O=C(CCC(=O)N1CCOc2ccc(Cl)cc21)NCCCN1CCC(Cc2ccccc2)CC1	i	/	i	i
O=C(O)c1cc(-c2ccc(-c3c(-c4ccc5c(c4)OCO5)noc3-c3ccsc3)cc2)nc2ccccc12	i	/	/	/
COc1ccccc1NC(=O)Cc1nnc(SCC(=O)Nc2nccs2)n1C	i	/	/	/
COCCCNC(=O)c1cc(Nc2ccc(OC)cc2OC)nc2ccccc12	i	0.01	/	/
c1ccc(COc2ccc(CNCc3cccs3)cc2)cc1	i	/	10%*	72%*
COC(=O)C1Cc2c([nH]c3ccccc23)C2(CCN(Cc3ccccc3)CC2)N1 (stereo not given)	i	/	68%*	i
CCOc1cc2[nH]c(=S)n(CCOC)c(=O)c2cc1OCC	i	0.16	/	/
N#Cc1c(-c2ccco2)nc(SCC(=O)Nc2cccc(Cl)c2)[nH]c1=O	i	5.5*	i	i	CHO-K1 Tl ctr=-13;KCNQ1 pot spec=-7;KCNQ2 pot conf=7.4*;Kir21 spec=-30;KCNQ2 W236L MoA=i
CC(NC(=O)/C(C#N)=C/c1cn[nH]c1-c1ccccc1)c1ccccc1 (stereo not given)	i	/	/	/
Oc1ccc(COCc2ccccc2)c2cccnc12	i	5.9*	i	i	CHO-K1 Tl ctr=15*;KCNQ1 pot spec=-13;KCNQ2 pot conf=1.0*;Kir21 spec=-46;KCNQ2 W236L MoA=i
COC(=O)Cn1cc(/C=C(/C#N)C(=O)N2CCOCC2)c2ccccc21	i	0.16	/	/
Cc1ccc(C)c(-c2cc(C(=O)Nc3cccc(C(=O)O)c3)c3ccccc3n2)c1	i	/	/	/
COc1cccc(N=Nc2c(N)[nH]n3c(=O)cc(-c4ccccc4)nc23)c1	i	5.9*	i	i	CHO-K1 Tl ctr=-7;KCNQ1 pot spec=-19;KCNQ2 pot conf=-9;Kir21 spec=-24
Cc1c(N=NC2=C(O)CC(C)(C)CC2=O)cc2c(c1[N+](=O)[O-])C(C)(C)CC2(C)C	i	6.7*	i	i	CHO-K1 Tl ctr=42*;KCNQ1 pot spec=-11;KCNQ2 pot conf=0;Kir21 spec=-31;KCNQ2 W236L MoA=i
CCc1ccc(C(C)NC(=O)c2cccs2)cc1 (stereo not given)	i	5.3*	i	i	CHO-K1 Tl ctr=-18;KCNQ1 pot spec=46*;KCNQ2 pot conf=-2;Kir21 spec=-33;KCNQ2 W236L MoA=i
CCOC(=O)c1nc(C)nc(Sc2n[nH]c(-c3cc(C(F)(F)F)cc(C(F)(F)F)c3)n2)c1C	i	/	/	/
SMILES	KCNQ2 inh	KCNQ2 pot	Kir21 conf inh	HEK293 ctr	others
O=C(NCc1ccc(F)cc1)Nc1cccc(Cl)c1	i	5.8*	i	i	CHO-K1 Tl ctr=87*;KCNQ1 pot spec=54*;KCNQ2 pot conf=13*;Kir21 spec=-36;KCNQ2 W236L MoA=i
CCCC(C(=O)N(C)CC(=O)Nc1ccc(N2CCOCC2)cc1)c1ccccc1 (stereo not given)	i	1.3	/	/
Cc1ccc(C)c(NC(=O)C2CC3CCC2C3)c1 (stereo not given)	i	21*	i	i	CHO-K1 Tl ctr=-8;KCNQ1 pot spec=1.6*;KCNQ2 pot conf=57*;Kir21 spec=-38;KCNQ2 W236L MoA=i
Cc1ccc(C23CC4CC(CC(NC(=O)NCCN(C)C)(C4)C2)C3)cc1	i	/	/	/
O=C(Nc1ccccc1)c1cc(S(=O)(=O)N2CCSCC2)ccc1Cl	i	/	/	/
COC(=O)NNC(=O)c1ccc(C(C)(C)C)cc1	i	/	/	/
COc1ccccc1C(CCNCc1ccccc1)c1ccc(OC(C)C)cc1 (stereo not given)	i	/	58%*	i
CN1C(=O)C2(OCC(CO)([N+](=O)[O-])CO2)c2ccccc21 (stereo not given)	i	/	/	/
Cc1ccc(SCC(=O)N(C)CC(=O)Nc2cccc(F)c2)c(C)c1	i	/	/	/
O=C(COC(=O)C1CC(=O)N(Cc2ccco2)C1)c1ccc(OC(=O)c2ccccc2)cc1 (stereo not given)	i	0.01	i	i
COc1ccc(OC)c2c(C)c(C)[nH]c12	i	0.4	/	/
O=C(CSc1cccc[n+]1[O-])N1CCCc2ccccc21	i	15*	i	i	CHO-K1 Tl ctr=-8;KCNQ1 pot spec=1.2*;KCNQ2 pot conf=-19;Kir21 spec=-30
CC(=O)NCCOc1cccc2ccccc12	i	0.73	/	/
Cc1csc(C(=O)NN)c1N(C)C	i	1	/	/
CN1/C(=C\C(=S)NC(=O)c2ccc([N+](=O)[O-])cc2)C(C)(C)c2ccccc21	i	/	/	/
COC(=O)C(NC(=O)c1ccccc1)=C1C=C(C)OC(C)=C1	i	5	/	/
O=C(O)C(Cc1cn[nH]n1)=NO	i	1.7	/	/
Cc1ccc(C2C3=C(NCCN=C3c3ccccc3)C(=O)N2c2ccccc2)cc1 (stereo not given)	i	/	i	i
CCCc1nc2oc3c(NCCN(C)C)ncnc3c2c2c1CCCC2	i	5.4*	i	i	CHO-K1 Tl ctr=-16;KCNQ1 pot spec=-4;KCNQ2 pot conf=51*;Kir21 spec=-57;KCNQ2 W236L MoA=i
CCSc1nc2c(c(-c3ccc(C)o3)c1C#N)CCCC2	i	/	/	/
C/C(CC(=O)Nc1ccc(Cl)c(Cl)c1)=N\NC(=O)C(=O)N1CCCCC1	i	0.6	/	/
COc1ccc2c(c1)C(=NNc1ccc(C(=O)O)cc1)c1cc(OC)ccc1-2	i	7.5*	i	i	CHO-K1 Tl ctr=-15;KCNQ1 pot spec=-17;KCNQ2 pot conf=-18;Kir21 spec=-31
CC(C)c1cc(Br)ccc1OCCCN1C(=O)NC(C)(C)C1=O	i	/	i	i
O=C(CC12CCC(CC1)C2)NCc1ccc2c(c1)OCO2	i	11*	i	i	CHO-K1 Tl ctr=96*;KCNQ1 pot spec=-13;KCNQ2 pot conf=44*;Kir21 spec=-26;KCNQ2 W236L MoA=i
CCCCCCC(O)(c1ccccc1)C(CN1CCOCC1)c1ccccc1 (stereo not given)	i	0.4	/	/
Cc1nn(-c2ccccc2)c(Cl)c1/C=C1\SC(=S)N(CCCCCC(=O)O)C1=O	i	1.5	/	/
COc1ccccc1N1CCN(C(=O)c2cc(=O)c3ccc(C)cc3o2)CC1	i	0.17	/	/
